# Laboratory results taken from PubChem BioAssay AID493203 (National Center for Advancing Translational Sciences (NCATS), 2011).
# Inconclusive results are not listed. A number with no mark means an inactive call. Active and inactive are the calls of the source. Calls come from the whole dose curve; as a rule, active = well fitted activation curve with a large enough effect; inconclusive = small, poorly fitted or top-dose-only effect; inactive = flat fitted curve, though single readings scatter.
# Experiment: qHTS Assay for NPC1 Promoter Activators: Initial hit validation from the primary screen;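 for activity, positive = activation: reporter driven by the mutant form of the NPC1 promoter; % of control where 0% means no effect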
# Conditions: Huh7 NPC1 promoter-luciferase reporter, luminescence, 24 h; series mostly up to 46.1 µM; activity, positive = activation: at the top concentration
# How it was run: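 Huh7 cells stably carrying NPC1 promoter-luciferase, 1500 cells per well in OP-MEM I with 10% FBS; compounds added after 2 hours and incubated 24 hours at 37C. Luminescence read 10 minutes after Amplite luciferase reagent.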
# Potency is the fitted concentration of half-maximal effect.
Structure (SMILES),Potency,"activity, positive = activation"
COc1ccc(-c2cc(C(=O)Nc3ccccc3F)on2)cc1,31.5 µM (active),–
O=C(NNC(=O)C1COc2ccccc2O1)c1ccccc1O (configuration not stated),–,5.4%
Cc1ccc(C(=O)NCc2ccc3c(c2)OCO3)cc1C,31.5 µM (active),–
CCc1cc(C(=O)Nc2ccccc2)cs1,2.23 µM (active),–
O=C(O)C1=CC[C@@H](c2ccc(Cl)cc2)N(S(=O)(=O)c2ccc(Cl)cc2)[C@H]1c1ccccc1,–,-1.2%
CCC(C)(C)NC(=O)C(c1ccc(OC)cc1)N(Cc1cccs1)C(=O)CCC(=O)Nc1cc(C)on1 (configuration not stated),–,-17%
O=C(CSc1nnc(Cc2cc(=O)[nH]c(=O)[nH]2)n1-c1ccc(Cl)cc1)NC1CCCC1,–,-2.11%
Cc1noc(/C=C/N(C)C)c1S(=O)(=O)N1CCCC(C(=O)N2CCCCC2)C1 (configuration not stated),–,-1.11%
Cc1ccc(C2C3=C(CC(C)(C)CC3=O)N(CCN3CCOCC3)C3=C2C(=O)CC(C)(C)C3)cc1,–,-3.06%
Cc1nc(-c2ccc(S(=O)(=O)Oc3ccc(Cl)cc3Cl)s2)cs1,–,-17.2%
COc1ccc2oc(=O)c(C(=O)NC(C)c3ccccc3)cc2c1 (configuration not stated),–,7.72%
CC(C)(C)NC(=S)NNC(=O)c1ccc2ncccc2c1,3.53 µM (active),–
CCCOP(=O)(c1ccc(N(C)C)cc1)C(O)c1cccnc1 (configuration not stated),–,0.546%
N#C/C(=C\c1ccc[nH]1)C(=O)Nc1ccccc1Cl,3.97 µM (active),–
O=C(/C=C/c1ccco1)NCC1OCCc2ccccc21 (configuration not stated),–,2.53%
O=C(CCS(=O)(=O)c1ccccc1)Nc1ccc(-c2nc3ccccc3s2)cc1,0.158 µM (active),–

Structure (SMILES),Potency,"activity, positive = activation"
COC(=O)c1ccccc1NC(=O)c1ccc(-c2ccc(Br)cc2)o1,–,-2.77%
COc1ccc(NC(=O)Nc2ccc(Cc3ccncc3)cc2)cc1OC,–,-8.22%
Nc1nc(SCCO)[nH]c(=O)c1NC(=O)c1ccco1,–,2.14%
CCOC(=O)c1ccc(-c2nnc(-c3ccc(Cl)cc3Cl)o2)cc1,2.5 µM (active),–
O=C(NCCc1c[nH]c2ccccc12)C(=O)NCC(c1ccco1)N1CCN(c2ccccc2F)CC1 (configuration not stated),–,0.564%
CCOCC(=O)Nc1c(C(=O)Nc2ccc3c(c2)OCCO3)oc2ccccc12,0.888 µM (active),–
COc1ccccc1NC(=S)NCc1ccc(Cl)cc1,–,1.66%
N#CC/C(N)=N/NC(=O)CCCNc1ncc(C(F)(F)F)cc1Cl,15.8 µM (active),–
Cc1ccccc1NC(=O)Cc1nc(COC(=O)CC(C)c2ccccc2)cs1 (configuration not stated),–,-6.35%
COC(=O)c1sccc1NC(=S)OC,–,-1.26%
Cc1ccc(N(O)C(=O)NCCCCNC(=O)N(O)c2ccc(C)cc2)cc1,25 µM (active),–
O=C(CSc1nnc(-c2ccccn2)o1)Nc1ccccc1F,1.12 µM (active),–
Cc1ccc(C#N)c(SCC(=O)Nc2nccs2)n1,1.12 µM (active),–
COC(=O)c1ccccc1S(=O)(=O)NNC(=O)Nc1ccccc1,12.5 µM (active),–
Cc1cc(C)c2c(N)c(C(=O)Nc3ccc([N+](=O)[O-])cc3)sc2n1,0.396 µM (active),–
O=C(CCCOc1ccc(Cl)cc1)N1CCCCC1,25 µM (active),–
